In the library only some 1% were active in any assay of this set; here they are far more common.
HSV augment: HSV replication enhancement. HSV replication augmentation in cells, fold increase. 220,000 tested, 0.005% active. maximum fold increase; in the data active = maximum fold increase above about 1.5; tested in PC3 cells
TNF death inh: inhibitors of TNF-alpha induced necroptosis in Jurkat FADD-/- cells. 220,000 tested, 0.068% active. Jurkat FADD-/- TNF necroptosis rescue, ATP luminescence, 24 h; 0 = TNF only, 100 = no-TNF cells. activation (protection from cell death), % at 10 µM;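 active = activation, meaning protection from cell death, of at least 50% relative to plate controls; inactive = activation below 50%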;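 note: necroptosis triggered by 40 ng/mL TNF-alpha added together with compound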
S1P4 ag: human S1P4 receptor agonism; O95977; S1P4-expressing cell line, agonist reporter assay; activation, % at 4.98 µM; 220,000 tested, 0.35% active; AID 1509; in the data active = activation above about 11%;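 note: 0% = DMSO vehicle and 100% = reference agonist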
Target sequence (O95977 whole entry, looked up): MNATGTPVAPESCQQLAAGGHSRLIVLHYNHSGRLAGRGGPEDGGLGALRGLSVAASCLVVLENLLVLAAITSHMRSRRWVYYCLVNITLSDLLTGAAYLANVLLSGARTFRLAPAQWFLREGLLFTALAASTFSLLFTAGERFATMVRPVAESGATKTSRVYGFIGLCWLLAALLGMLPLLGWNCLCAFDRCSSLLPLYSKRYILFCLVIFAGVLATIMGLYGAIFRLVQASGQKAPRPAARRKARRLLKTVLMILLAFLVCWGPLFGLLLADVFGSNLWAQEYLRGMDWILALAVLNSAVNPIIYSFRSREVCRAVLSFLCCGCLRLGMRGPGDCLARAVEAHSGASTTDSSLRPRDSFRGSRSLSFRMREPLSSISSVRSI
zVAD death inh: blocks zVAD induced death of L929 cells. L929 zVAD necroptosis rescue, ATP luminescence, 24 h; with zVAD 60 µM. viability rescue, % at 10 µM. 220,000 tested, 0.38% active. AID 1377;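 active = activation, scaled between plate controls, above about 75%, limit read from the data; inactive = activation under that limit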;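 note: 0% = zVAD with DMSO and 100% = DMSO alone without zVAD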
S1P4 antagonist: blocks the human S1P4 receptor | inhibition, % at 4.98 µM | 220,000 tested, 0.26% active | S1P4-expressing cells, antagonist mode, reporter read-out; in the data active = inhibition above about 29%;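 note: 0% = wells stimulated with agonist and 100% = vehicle wells without agonist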
Hsp70 activator: transcriptional activators of Hsp70; HeLa Hsp70 promoter luciferase reporter, luminescence; scaled: vehicle 0, proteasome-inhibitor control 100%; activation, % at 10 µM; 200,000 tested, 0.04% active;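 active = activation above the mean across all tested compounds plus 3 SD, cutoff set per campaign, cut at about 5.5% in these data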;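 note: 100% = MG132 at 30 µM as the positive control and 0% = DMSO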
zVAD death conf: confirmed blocker of zVAD induced death in L929 cells. 760 tested, 16% active. activation (protection from necroptosis), % at 10 µM. L929 zVAD-induced necroptosis rescue, ATP luminescence, 24 h. shares compounds with zVAD death inh. AID 463117;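 active = mean protection from necroptosis of at least 50% over duplicate tests; inactive = mean protection below 50%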;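 note: 0% = cells with zVAD alone and 100% = vehicle cells without zVAD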
Active calls of the source: *.

`O=C(CCl)N1c2ccccc2OCC1c1ccccc1` (stereo not drawn) gave HSV augment inactive, TNF death inh -15.1, S1P4 ag 1.6, zVAD death inh 90.1*, S1P4 antagonist -12.1, Hsp70 activator -0.2 and zVAD death conf 2.8.
`CCN=c1scc(C)n1/N=C/c1ccc(O)c(O)c1O` gave HSV augment inactive, TNF death inh -12.6, S1P4 ag 0.9, zVAD death inh 0.0, S1P4 antagonist -6.9 and Hsp70 activator -0.4.
`COc1ccc(CC(=O)N/N=C(/C)c2ccco2)cc1` gave HSV augment inactive, TNF death inh 1.1, S1P4 ag -0.9, zVAD death inh 0.6, S1P4 antagonist -12.0 and Hsp70 activator -0.2.
CNS(=O)(=O)c1cnccc1N1CCN(c2cccc(C(F)(F)F)c2)CC1 was read as HSV augment inactive, TNF death inh -1.4, S1P4 ag -0.9, zVAD death inh 0.2, S1P4 antagonist 14.8 and Hsp70 activator -0.1.
For CNc1ncc(C(=O)c2ccc(F)cc2)s1 the results were HSV augment inactive, TNF death inh 6.9, S1P4 ag 0.1, zVAD death inh 84.7*, S1P4 antagonist -15.1, Hsp70 activator 0.0 and zVAD death conf 3.9.
Screening O=C(/C=C\c1ccccc1)Nc1nccs1 returned HSV augment inactive, TNF death inh 23.9, S1P4 ag 0.6, zVAD death inh 103.2*, S1P4 antagonist 6.3, Hsp70 activator -0.3 and zVAD death conf 6.5.
`CCOC(=O)c1cc2c(=O)n3ccccc3nc2n(CCOC)c1=NC(=O)C(C)(C)C` gave HSV augment inactive, TNF death inh -2.6, S1P4 ag 5.6, zVAD death inh -0.3, S1P4 antagonist -7.0 and Hsp70 activator 1.1.
Screening CCOC(=O)Cc1csc(NC(=O)c2sc3nc4c(C)cc(C)cc4cc3c2N)n1 returned HSV augment inconclusive, TNF death inh -2.5, S1P4 ag -2.7, zVAD death inh -0.3, S1P4 antagonist -16.5 and Hsp70 activator -0.1.
CCOC(=O)c1cc2c(=O)n3ccccc3nc2n(CCCOC)c1=NC(=O)c1cccnc1 was read as TNF death inh -0.8, S1P4 ag 3.9, zVAD death inh -0.6, S1P4 antagonist -0.9 and Hsp70 activator 1.1.
Screening Cc1cccc(NC(=O)Nc2cccc(F)c2)n1 returned HSV augment inactive, TNF death inh -0.9, S1P4 ag 0.8, zVAD death inh 44.3, S1P4 antagonist -2.3 and Hsp70 activator -0.1.
CC(=O)Nc1nc(C)c(-c2csc(Nc3ccccn3)n2)s1 was read as HSV augment inactive, TNF death inh -16.5, S1P4 ag 1.4, zVAD death inh 72.2, S1P4 antagonist 13.2 and Hsp70 activator 0.0.
For O=[N+]([O-])/C(C=Nc1ccccc1O)=C\Nc1ccccc1O the results were HSV augment inactive, TNF death inh 0.5, S1P4 ag -1.6, zVAD death inh 87.5*, S1P4 antagonist -1.3 and zVAD death conf 30.7.
`COc1cc(/C=N/Nc2nc3ccccc3[nH]2)ccc1O` gave HSV augment inactive, TNF death inh 36.0, S1P4 ag 0.0, zVAD death inh 79.3*, S1P4 antagonist -6.2, Hsp70 activator -0.2 and zVAD death conf 47.4.
`O=C(CSC1=NCCN1)NC12CC3CC(CC(C3)C1)C2` gave HSV augment inactive, TNF death inh -7.7, S1P4 ag 0.5, zVAD death inh 85.1*, S1P4 antagonist 1.4, Hsp70 activator -0.1 and zVAD death conf 2.5.
Cc1ccnc(NC(=O)Nc2cccc(F)c2)c1 was read as HSV augment inactive, TNF death inh 7.4, S1P4 ag -0.4, zVAD death inh 92.0*, S1P4 antagonist -10.1, Hsp70 activator 0.1 and zVAD death conf 32.4.
Screening CCN(CC)C(C)C#CCC(c1ccccc1)c1ccccc1 (stereo not drawn) returned HSV augment inactive, TNF death inh 6.7, S1P4 ag -0.2, zVAD death inh 0.9 and S1P4 antagonist 16.8.
For CCCCNC(=O)C1COc2ccccc2O1 (stereo not drawn) the results were HSV augment inactive, TNF death inh 1.0, S1P4 ag -1.2, zVAD death inh -0.2, S1P4 antagonist 12.8 and Hsp70 activator -0.1.
Screening Cc1ccc(NC(=O)CN2C(=O)S/C(=C/c3ccc(O)c([N+](=O)[O-])c3)C2=O)cc1C returned HSV augment inactive, TNF death inh 2.1, S1P4 ag -0.4, zVAD death inh 85.7*, S1P4 antagonist -16.9, Hsp70 activator -0.3 and zVAD death conf 2.3.
Cc1ccc(/C=C/C(=O)Nc2nccs2)o1 was read as HSV augment inactive, TNF death inh 16.3, S1P4 ag -1.5, zVAD death inh 78.9*, S1P4 antagonist -22.3, Hsp70 activator 0.2 and zVAD death conf 5.6.
COC(=O)c1ccc(C#Cc2ccccc2)o1 was read as HSV augment inactive, TNF death inh 1.3, S1P4 ag 0.1, zVAD death inh -0.8 and S1P4 antagonist -9.7.
`O=C(/C=C/c1cccs1)Nc1nccs1` gave HSV augment inactive, TNF death inh 11.4, S1P4 ag 0.5, zVAD death inh 79.3*, S1P4 antagonist -6.5, Hsp70 activator -0.1 and zVAD death conf 1.0.
Screening COc1ccc2sc(NC(=O)CC(C)C)nc2c1 returned HSV augment inactive, TNF death inh 4.3, S1P4 ag 1.2, zVAD death inh 77.0*, S1P4 antagonist 7.3, Hsp70 activator 1.5 and zVAD death conf 7.2.
`CC(C)=CC(=O)Nc1nc2ccc([N+](=O)[O-])cc2s1` gave HSV augment inactive, TNF death inh -5.0, S1P4 ag 0.0, zVAD death inh 77.4*, S1P4 antagonist 4.6, Hsp70 activator 0.4 and zVAD death conf 37.9.
O=C(Nc1ccc(F)cc1)Nc1ccc([N+](=O)[O-])cn1 was read as HSV augment inactive, TNF death inh 0.9, S1P4 ag 1.1, zVAD death inh 6.8, S1P4 antagonist -15.1 and Hsp70 activator -0.1.
`COCC(=O)Nc1ccc([N+](=O)[O-])cc1OC` gave HSV augment inactive, TNF death inh -0.3, S1P4 ag 0.9, zVAD death inh -0.4, S1P4 antagonist -9.2 and Hsp70 activator -0.2.
Screening O=C(N/N=C/c1ccccc1)c1n[nH]c2c1CCCC2 returned HSV augment inactive, TNF death inh -0.3, S1P4 ag 1.9, zVAD death inh 82.6*, S1P4 antagonist -11.8, Hsp70 activator -0.2 and zVAD death conf 10.3.
